Experimental data from ChEMBL document CHEMBL4888484, “Replenishing the malaria drug discovery pipeline: Screening and hit evaluation of the MMV Hit Generation Library 1 (HGL1) against asexual blood stage Plasmodium falciparum ,using a nano luciferase reporter read-out” (2022).
Screen size: about 4,800 compounds; about 420 (8.8%) showed an effect of 50% or more. The sample as a whole holds a higher share of strong results than the screen did.

Each compound was assayed on Plasmodium falciparum (assay: Confirmatory screen in NF54 nanoGlo assay, in single point, at 2uM, 72h). Details: timepoint 72 hour.
Assay type: functional, Erythrocyte
In the case of COc1nc(N2[C@@H]3CC[C@H]2C[C@@H](OC)C3)ncc1F, the “% Inhibition” value is reported as 62%. COc1ccc(NC(=O)[C@@H]2COCC(=O)N2Cc2ccc(C)cc2)cc1 was tested, and the “% Inhibition” value was 1%. N#Cc1nc(COc2cccc(Cl)c2)oc1NC[C@H]1CCCO1 was tested, and the “% Inhibition” value was -1%. With CC(C)Cn1cc2c(C(F)(F)F)cc(=O)n(CCC(=O)Nc3cc(F)ccc3F)c2n1 the “% Inhibition” value was 1%. CC1(C)CCC[C@@H]1NS(=O)(=O)c1ccc(C(=O)N2CCOCC2)cc1 was tested, and the “% Inhibition” value was 4%. For Cn1nc(-c2nc(-c3ccc(F)cc3)no2)c2c1CCN(C(=O)c1cccc(Cl)c1)C2, the “% Inhibition” value was -5%. For COc1ccc(CCNC(=O)c2cc3c(=O)[nH]c(C)cn3n2)cc1OC, the “% Inhibition” value was 67%. For CN(Cc1ccccc1)C(=O)C[C@H]1CCN(C(=O)c2cnccn2)C1, the “% Inhibition” value was -1%. With O=C(Nc1nc(Cc2ccccc2)cs1)C1CCOCC1 the “% Inhibition” value was 2%. O=C(Nc1cccc2ccccc12)c1nn[nH]c1NS(=O)(=O)c1ccccc1 was tested, and the “% Inhibition” value was -9%. In the case of CC(C)(C)CC(=O)NC[C@H]1OC[C@@H](NC2CCCC2)[C@@H]1O, the “% Inhibition” value is reported as 3%. With COc1cccc(N2C(=O)N[C@H](C)C2=O)c1 the “% Inhibition” value was 8%. In the case of Cc1cc(NC(=O)Cn2c(=O)n(CC(C)C)c(=O)c3sccc32)no1, the “% Inhibition” value is reported as -13%. In the case of CC(C)CCn1nnnc1[C@]1(N(C)C)CCCN(C(=O)c2cccn2C)C1, the “% Inhibition” value is reported as 88%. COc1ccccc1N1CCN(c2nc(Nc3ccc(F)cc3)c3nc[nH]c3n2)CC1 was tested, and the “% Inhibition” value was -18%. CCCC[C@H](CC)C(=O)Nc1ccccc1C was tested, and the “% Inhibition” value was 7%. With Cc1csc(NC(=O)[C@]2(C)Oc3ccccc3NC2=O)n1 the “% Inhibition” value was 0%. In the case of COc1cc(-c2nc3ccccc3s2)ccc1OCc1cccc2ccccc12, the “% Inhibition” value is reported as -7%. In the case of CCC1Cn2c(C(=O)NC(C)Cc3ccco3)cc3cccc(c32)O1 (configuration not stated), the “% Inhibition” value is reported as -8%. In the case of Cc1cccc(CN(C(=O)C2CCCC2)c2ccc(CC(=O)NCCN3CCOCC3)cc2)c1, the “% Inhibition” value is reported as 9%. In the case of COc1nc2ncnc(OC)c2nc1C#N, the “% Inhibition” value is reported as 3%. COCc1c(Br)c(C)nc(O)c1C#N was tested, and the “% Inhibition” value was -8%. Cn1cc(-c2nn(S(=O)(=O)c3ccccc3)c(-c3cnn(C)c3)c2Cl)cn1 was tested, and the “% Inhibition” value was 2%. For CCOC(=O)c1ccc(N2CCN(Cc3ccccc3)CC2)c(NC(=O)COc2ccc(Cl)cc2C)c1, the “% Inhibition” value was -4%. Cc1ccc(-c2csc(NC(=O)c3cccc(C(=O)Nc4nc(-c5ccc(C)cc5C)cs4)n3)n2)c(C)c1 was tested, and the “% Inhibition” value was -1%. CCN(CC)c1ncnc(N(C)Cc2ccccc2)c1N was tested, and the “% Inhibition” value was 2%. Cc1cc(C)n2c(=O)c3ccccc3nc2c1C#N was tested, and the “% Inhibition” value was -5%. O=C(Nc1cccc2cccnc12)c1ccccn1 was tested, and the “% Inhibition” value was 80%. CCCCC1NC(=O)N([C@@H]2CCC(=O)N[C@H]2c2ccccc2)C1=O (some centres not stated) was tested, and the “% Inhibition” value was 2%. In the case of Cc1cccc(Oc2nc3ccccc3n3c(=O)n(CC(=O)NCc4ccc(Cl)cc4)nc23)c1C, the “% Inhibition” value is reported as -10%. For COc1cncc(C(=O)N2CCCc3cc(S(C)(=O)=O)ccc32)n1, the “% Inhibition” value was 9%. CC[C@@H](CO)NCc1cc(Br)ccc1OC was tested, and the “% Inhibition” value was -11%. CCn1c(=O)c(N2CCC[C@H](C(=O)NCc3ccccc3OC)C2)nc2cccnc21 was tested, and the “% Inhibition” value was -7%. O=C(Nc1ccccc1)N1CCC[C@H]1c1ccncc1 was tested, and the “% Inhibition” value was -12%. With COc1cc([C@@H]2C=C(c3ccc(Cl)cc3)Nc3ncnn32)ccc1OCc1ccc(Cl)cc1 the “% Inhibition” value was 3%. For CCN(CC)c1ccc(C(=O)Nc2ccc3nc(N4CCCC4)cc(C)c3c2)cc1, the “% Inhibition” value was 85%. For Cc1cc(C)c(NC(=O)OCc2cccc3cccnc23)c(C)c1, the “% Inhibition” value was 83%. With CC(C)(C)c1ccc(C(=O)N[C@H]2CCCC[C@@H]2NC(=O)c2ccc(C(C)(C)C)cc2)cc1 the “% Inhibition” value was -5%. For Cc1nn(C)c(NC(=O)c2ccc(C(C)(C)C)cc2)c1C1=CCCCC1, the “% Inhibition” value was 15%. In the case of Cc1cc2c(cc1C)[C@H](C(=O)Nc1cc(C(N)=O)ccc1Cl)CO2, the “% Inhibition” value is reported as -1%. For CN(c1ncc(S(=O)(=O)c2ccccc2)c(N)n1)C1CCCCC1, the “% Inhibition” value was -9%. For COCc1cc(C(=O)N[C@H](c2ccccc2)C2CCOCC2)no1, the “% Inhibition” value was 0%. COc1ccc(NC(=O)CN2N=C(C(=O)Nc3ccccc3)CCC2=O)cc1 was tested, and the “% Inhibition” value was -15%. In the case of CNC(=NCCCOc1cccc(OC)c1)NC, the “% Inhibition” value is reported as -6%. With COC(=O)C1(CNC(=O)C2CCC2)CCCCC1 the “% Inhibition” value was 1%. In the case of COc1ccc(N(C(=O)c2ccccc2)C2CC(C)N(C(=O)c3ccccc3)c3cc(OC)c(OC)cc32)cc1OC (configuration not stated), the “% Inhibition” value is reported as -1%. For CCCn1nc(-n2cnnc2)c(NC(=O)c2ccc3c(c2)OCO3)c1C, the “% Inhibition” value was -4%. Oc1ccc(-c2ncc3n2CCCC3)cc1 was tested, and the “% Inhibition” value was 4%. For O=C(NCc1cccc(F)c1)[C@H]1CCCN(c2nc3ccccc3n(Cc3ccccc3)c2=O)C1, the “% Inhibition” value was 5%. For O=C(c1cc2c(s1)CCCC2)N1CCC[C@H](c2nnc3ccccn23)C1, the “% Inhibition” value was -17%. With Cc1nnc2ccc(S(=O)(=O)N(Cc3ccccc3F)c3ccccc3)cn12 the “% Inhibition” value was -16%. With COc1ccc(NC(=O)C2=NN(CC(=O)Nc3cccc(OC)c3)C(=O)CC2)cc1 the “% Inhibition” value was -12%. CC[C@H]1C(=O)NCCN1C(=O)c1cc(C)n[nH]1 was tested, and the “% Inhibition” value was 7%. For N#Cc1ccc(S(=O)(=O)N2C3CCC2CC(O)C3)o1 (configuration not stated), the “% Inhibition” value was -11%. In the case of Clc1cccc(N2CCN(Cc3nc(-c4ccco4)no3)CC2)c1, the “% Inhibition” value is reported as -6%. With CC(C)(C)NC(=O)N[C@H]1COc2c1ccc(Cl)c2Cl the “% Inhibition” value was -3%. With Cc1cc(-c2ccco2)cc(Cl)c1N the “% Inhibition” value was -1%. For COc1cc(C(=O)Nc2[nH]c(=O)ncc2F)ccc1Cl, the “% Inhibition” value was 81%. C[C@H](O)CNCc1ccc(Cl)cc1Cl was tested, and the “% Inhibition” value was -8%. O=C(Nc1ccc(C2(c3ccc(NC(=O)c4ccc(F)cc4)cc3)c3ccccc3C(=O)c3ccccc32)cc1)c1ccc(F)cc1 was tested, and the “% Inhibition” value was 67%. For Cc1cccc(Cn2ccc(-c3cccc(OCc4ccc(Cl)cc4Cl)c3)n2)c1, the “% Inhibition” value was -4%. Cc1nc(-c2ccc(C(F)(F)F)cc2)nc(N2CCN(C(=O)c3cc(C(F)(F)F)cc(C(F)(F)F)c3)CC2)c1C(C)C was tested, and the “% Inhibition” value was -2%.
